Compound activity (PubChem BioAssay)
The full list was thinned out, with hits kept by preference.
HT1080 IDH1KD tx: qHTS for induction of synthetic lethality in tumor cells producing 2HG: qHTS for the HT-1080-IDH1KD cell line | HT-1080 IDH1 knockdown viability, ATP luminescence, 48 h | Potency, µM (titrated, usually from 46.1 µM), for the others: at the top dose activity, negative = toxicity, actives largely listed as cytotoxic | actives 2% (n = 360,000) | AID 686971, 2013;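 note: potency is the fitted concentration of half-maximal effect; 0% = DMSO wells and -100% = cell-free medium wells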
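% activity derives from luminescence (CellTiter-Glo), normalised to DMSO and no-cell wells. HT-1080-IDH1KD cells, 750/well, had 48 h compound exposure at 37 °C.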
TDP1 cell CPT: qHTS for Inhibitors of human tyrosyl-DNA phosphodiesterase 1 (TDP1): qHTS in cells in presence of CPT; AID 686979, 2013; actives 12% (n = 420,000); Potency, µM (highest dose often 46.2 µM), for inactives: top-dose activity change, negative = growth inhibition, actives largely listed as inhibitors; chicken DT40 Tdp1-/-;hTDP1 cells + 20 nM CPT, ATP luminescence, 48 h; note: potency is the fitted concentration of half-maximal effect; nearly all actives have a fitted effect of over 55% in size
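Cell growth measured by CellTiter-Glo luminescence after a minimum 48 h, 37 C compound exposure with 20 nM CPT in Tdp1-knockout DT40 cells stably expressing hTDP1, seeded 400/well; qHTS titration format.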
HT1080NT lethal: qHTS for induction of synthetic lethality in tumor cells producing 2HG: qHTS for the HT-1080-NT fibrosarcoma cell line | Potency, µM (titrated, usually from 46.1 µM), for inactives: at the highest dose activity, negative = less viability, actives largely listed as cytotoxic | actives 1.6% (n = 360,000) | HT-1080-NT fibrosarcoma viability, CellTiter-Glo ATP luminescence, 48 h;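 note: NT is the 2HG producing partner of a matched IDH1 knockdown line; potency is the fitted concentration of half-maximal effect; 0% = DMSO-treated cells and -100% = media-only wells without cells; nearly all actives have a fitted effect of over 55% in size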
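HT-1080-NT; 750 cells/well; 5% FBS RPMI; 48 h compound, 37 degrees C; CellTiter-Glo luminescence; curve fitting and curve-class assignment.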
IL-1B inflam inh: qHTS for Inhibitors of Inflammasome Signaling: IL-1-beta AlphaLISA Primary Screen | actives 4.7% (n = 360,000) | activity change, % at 57.5 µM | AID 743279, 2014 | THP-1 LPS/ATP IL-1B secretion, AlphaLISA, 16 h; hits give low values; in the data active = activity change below about -50%; inconclusive = mostly about -30% to -49%
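Secreted IL-1B measured by AlphaLISA bead assay after 16 h compound exposure of THP-1 cells; compounds (final up to 57.5 uM) added 1 h before LPS (250 ng/mL) and ATP (1.25 mM) stimulation; lower signal means less secretion.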
12-LOX inh: Primary qHTS assay for inhibitors of human arachidonate 12S-lipoxygenase (ALOX12): Round 2 | Potency, µM (titrated, usually from 108 µM), for inactives: at the highest dose activity change, negative = inhibition, hits mostly inhibitors | purified 12hLO, xylenol orange hydroperoxide absorbance | Polyunsaturated fatty acid lipoxygenase ALOX12 (Homo sapiens), P18054 | actives 1.1% (n = 580,000); note: potency is the fitted concentration of half-maximal effect
Target sequence (P18054 whole entry, looked up): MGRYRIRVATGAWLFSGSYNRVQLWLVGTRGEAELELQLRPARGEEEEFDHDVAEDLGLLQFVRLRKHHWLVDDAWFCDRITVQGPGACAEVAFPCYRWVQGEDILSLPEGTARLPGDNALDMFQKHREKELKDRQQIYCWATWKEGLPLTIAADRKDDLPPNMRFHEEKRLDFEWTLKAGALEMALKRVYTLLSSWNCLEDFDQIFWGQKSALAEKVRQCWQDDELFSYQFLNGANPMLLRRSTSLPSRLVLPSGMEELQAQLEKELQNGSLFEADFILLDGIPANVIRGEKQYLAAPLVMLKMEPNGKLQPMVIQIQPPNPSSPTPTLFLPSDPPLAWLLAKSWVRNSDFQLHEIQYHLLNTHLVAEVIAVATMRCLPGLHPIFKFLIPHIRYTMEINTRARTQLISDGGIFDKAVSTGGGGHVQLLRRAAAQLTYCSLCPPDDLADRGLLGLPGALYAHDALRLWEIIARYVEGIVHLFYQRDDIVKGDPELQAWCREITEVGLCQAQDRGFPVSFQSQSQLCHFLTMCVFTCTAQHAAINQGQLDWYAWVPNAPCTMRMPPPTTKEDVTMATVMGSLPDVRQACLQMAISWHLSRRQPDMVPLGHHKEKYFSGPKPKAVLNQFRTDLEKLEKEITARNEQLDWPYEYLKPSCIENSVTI
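Purified human 12hLO (150 nM final) in 25 mM Hepes, 0.01% Triton X-100, pH 7.0 was preincubated 15 min at room temperature with compound. Then 40 uM arachidonic acid was added, 30 min. Hydroperoxide was read by Fe-XO absorbance ratio 573/405 nm.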
DT40 TDP1 no CPT: qHTS for Inhibitors of human tyrosyl-DNA phosphodiesterase 1 (TDP1): qHTS in cells in absence of CPT | DT40 Tdp1-/- hTDP1 cells, no CPT, ATP luminescence, 48 h | Potency, µM (titrated, usually from 46.2 µM), inactives show top-dose activity change, negative = growth inhibition, actives largely listed as inhibitors | actives 15% (n = 420,000); note: potency is the fitted concentration of half-maximal effect; nearly all actives have a fitted effect of over 55% in size
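Cells were dispensed at 400 per well, compounds added by pin tool, plates incubated ≥48 hr at 37 °C, then CellTiter-Glo added for 30 min at room temperature before luminescence reading. Line: DT40 Tdp1-/- complemented with hTDP1; camptothecin omitted.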
* = called active by the depositor; ? = inconclusive; . = not tested or not shown; ! = not active in a repeat; [ ] = dose if it differs, or a comment. Unless noted, calls come from the whole dose curve; as a rule, active = well fitted curve in the direction sought with a large enough effect; inconclusive = small, poorly fitted or top-dose-only effect, or another doubt; inactive = no such curve, though single readings can be large; an effect the other way counts as inactive or inconclusive. Unless noted, % is set by controls: 0 for no effect and ±100 for the full control effect.

SMILES	HT1080 IDH1KD tx	TDP1 cell CPT	HT1080NT lethal	IL-1B inflam inh	12-LOX inh	DT40 TDP1 no CPT
CCOc1ccc2c(c1)C(NC(C)=O)C(=O)N2CCN1CCOCC1 (centres undefined)	20%	?	18%	8	0%	15µM*
COC(=O)c1ccc2c(=O)n(Cc3ccco3)c(SCC(=O)Nc3ccc(C)c(Cl)c3)nc2c1	-6%	10µM*	-7%	18	-7%	21µM*
CCOC(=O)CC(N)c1cc(OC)cc(OC)c1 (centres undefined)	.	.	.	.	61%	.
O=C(Nc1ccc(Cl)cc1)c1ccc2c(c1)CCC2	.	.	.	.	-4%	.
CCCCc1cc(=O)oc2cc(O)cc(O)c12	-12%	3%	-20%	36	?	9.2µM*
Cc1cccc(C)c1Nc1c(-c2ccc(N3CCOCC3)cc2)nc2cnccn12	-14%	?	-8%	3	-19%	18µM*
COc1ccc([C@H]2N[C@]3(CCCN(Cc4ccc(F)cc4)C3=O)[C@H]3C(=O)N(Cc4ccccc4)C(=O)[C@@H]23)cc1	-3%	?	2%	-2	35µM*	?
N#Cc1ccc(N2CCCn3nc(CCC(=O)N4CCCC4)cc3C2)nc1	.	.	.	.	4%	.
CSc1ccc(NC(=O)CC2C=CCC2)cc1 (centres undefined)	.	.	.	.	-4%	.
CCCc1cc(=O)n2[nH]c(SCc3ccc(Cl)cc3)nc2n1	-22%	?	2%	-72*	-2%	3%
COc1cccc(N2C(=O)NC(=NC3CCCC3)C23CCCN([S+](=O)([O-])c2cccc(C(F)(F)F)c2)C3)c1 (centres undefined)	.	.	.	.	1%[6.33 µM]	.
O=C(Nc1ccc(N2CCOCC2)c(Cl)c1)c1ccc2c(c1)OCCO2	-7%	?	1%	?	-3%	?
O=C1CNC(=S)N1Cc1ccc(Cl)cc1	-5%	-18%	-7%	-12	3%	-3%
C=C1CCC2C(C)(C)[C@H](O)CC[C@@]2(C)[C@@H]1COc1cc(=O)oc2ccccc12 (some centres undefined)	?	?	?	-13	13%	?
Cc1nc(SCc2nc(-c3cccc(Cl)c3)oc2C)[nH]c(=O)c1C	.	.	.	.	-17%	.
O=C1CCN(CCc2ccccc2)CCN1[C@H](CSc1ccccc1)Cc1ccccc1	-13%	21µM*	-23%	-64*	5%	11µM*
COc1ccc(NC(=O)N2CCC(Oc3ccc(-c4noc(C5CC5)n4)cc3)C2)cc1 (centres undefined)	.	.	.	.	41%	.
CC1CC(C)CN(C(=O)CNC(=O)c2sc3ccccc3c2Cl)C1 (centres undefined)	-28%	?	-27%	-57*	187%	23µM*
O=C1/C(=C/c2ccc(Br)cc2)Oc2cc(O)ccc21	?	-4%	-20%	0	?	?
O=C(c1cn2c3c(cccc3c1=O)CC2)N1CCN(c2cccc(C(F)(F)F)c2)CC1	.	.	.	.	2%	.
Cc1ccc(C)c(NC(=S)N2CCCCCC2)c1	1%	21µM*	5%	25	0%	16µM*
S=C(NCCc1ccc(Cl)cc1)NC1CCCCC1	?	?	-24%	-94*	40µM*	?
CC(C)C[C@H](NC(=O)c1[nH]cnc1C(=O)N[C@@H](C)c1ccccc1)C(=O)OCc1ccccc1	?	29µM*	?	24	.	26µM*
CC(C)C[C@@H]1O[C@H](CCc2ccccc2)CC2=C1C(=O)OC(C)(C)O2	23µM*	?	?	0	-5%	?
CN(C)S(=O)(=O)c1cccc(NC(=O)c2ccc3ccccc3n2)c1	.	.	.	.	-45%	.
SMILES	HT1080 IDH1KD tx	TDP1 cell CPT	HT1080NT lethal	IL-1B inflam inh	12-LOX inh	DT40 TDP1 no CPT
CCC(C)(C)C1CCc2[nH]nc(C(=O)NC3CCCCC3)c2C1 (centres undefined)	7%	12µM*	0%	13	8%	?
CCn1cc(CNC(=O)c2cc(-c3ccc(C)cc3)nc3ccc(Br)cc23)c(C)n1	.	6.5µM*	.	.	-23%	13µM*
c1nc(NC2CCNCC2)c2cc(-c3ccc4c(c3)OCO4)ccc2n1	.	?	.	.	?	15µM*
CC(C)(C)C(=O)NCC(O)COc1ccc(C(F)(F)F)cc1 (centres undefined)	.	.	.	.	-15%	.
C=C(C)CNC(=S)N/N=C(/C)c1ccc(C)o1	.	.	.	.	66%	.
COc1ccc2nc(NCCO)[nH]c2c1	-1%	-4%	-3%	30	33%	-15%
CN(CC(=O)NC(=O)NCc1cccs1)Cc1cccs1	.	.	.	.	-60%	.
Cc1c(C)c2c(c(C)c1O)CCC(C)(COc1ccc(CC3SC(=O)NC3=O)cc1)O2 (centres undefined)	.	13µM*	.	.	?	13µM*
O=C(CSc1nc2cc(Cl)ccc2c(=O)n1Cc1ccco1)Nc1ccc(S(=O)(=O)N2CCOCC2)cc1	1%	-24%	0%	-5	-16%	-20%
CCc1c(C)sc2c1CCN(C(=O)Nc1ccccc1C(=O)OC)C2c1ccc(F)cc1 (centres undefined)	.	?	.	.	-19%	?
Cc1nn(CC(=O)NCc2cccs2)c(=O)c2nn(-c3ccccc3)c(C)c12	10%	11%	2%	-4	-3%	11%
C#CCN1CCCCC1C(=O)N1CCN(c2cccc(Cl)c2)CC1 (centres undefined)	.	.	.	.	-11%	.
COc1cc(OC)c(NC(=O)C(C)n2nc(-c3ccc(C)c(C)c3)ccc2=O)cc1Cl (centres undefined)	.	15µM*	.	.	-23%	13µM*
Cc1ccc(NC(=O)Cn2cc(C(=O)c3ccco3)c3ccccc32)cc1	.	?	.	.	-6%	15µM*
